Experimental findings from PubChem BioAssay AID504452 (The Scripps Research Institute Molecular Screening Center, 2011) are described below.

The structures appear in SMILES notation. Calls of active or inactive are those of the source. No stated cut-off is given here; in the data, active means activation above about 85%; inactive means the rest.

For this assay, the target named is Peroxisome proliferator-activated receptor gamma (Homo sapiens) (UniProt P37231). Description: PPARg partial agonist activation, primary screen, cell-based, luciferase reporter, luminescence (AID 504452).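 Further: Cos-1 cells carrying PPARgamma and a response element luciferase reporter.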 As to conditions: at 5 µM, stronger effect = higher value; activation (% of full agonist control): measured here: relative to full agonist control. (In a reporter assay the amount or activity of a reporter protein is the signal.)
Sequence of Peroxisome proliferator-activated receptor gamma (Homo sapiens) (P37231 whole entry, looked up): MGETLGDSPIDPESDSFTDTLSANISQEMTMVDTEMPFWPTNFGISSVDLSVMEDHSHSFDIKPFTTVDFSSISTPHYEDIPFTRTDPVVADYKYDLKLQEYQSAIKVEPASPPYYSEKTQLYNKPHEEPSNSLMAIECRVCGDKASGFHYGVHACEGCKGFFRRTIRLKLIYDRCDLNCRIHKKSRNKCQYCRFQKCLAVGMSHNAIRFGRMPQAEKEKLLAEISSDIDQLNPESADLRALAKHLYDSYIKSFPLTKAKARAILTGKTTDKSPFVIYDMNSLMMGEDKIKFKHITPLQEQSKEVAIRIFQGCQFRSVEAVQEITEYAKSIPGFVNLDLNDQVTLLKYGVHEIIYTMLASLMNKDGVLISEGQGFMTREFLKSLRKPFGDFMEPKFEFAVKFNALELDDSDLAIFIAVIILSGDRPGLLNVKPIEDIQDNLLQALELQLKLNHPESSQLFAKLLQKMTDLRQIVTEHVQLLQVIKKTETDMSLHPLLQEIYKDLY
Take `O=C(CC1C(=O)Nc2ccccc2N1CC(=O)N1CCCC1)Nc1ccc(Br)cc1` (stereo not given): the activation (% of partial agonist control) was 81.9% (inactive) and the activation (% of full agonist control) is 37%.
Consider `Cc1cccn2c(=O)c(/C=C(\C#N)C(=O)NC3CCS(=O)(=O)C3)c(Oc3ccc(F)cc3)nc12` (stereo not given), for which the activation (% of full agonist control) stood at 34.6% and the activation (% of partial agonist control) was 76.7% (inactive).
With `CCOc1cc(C2C(C(=O)OC)=CN(Cc3ccc(Cl)cc3)C=C2C(=O)OC)ccc1O`, the activation (% of partial agonist control) was 83.2% (inactive) and the activation (% of full agonist control) was found to be 37.6%.
Regarding `COc1ccc(/C=C(\NC(=O)c2ccco2)C(=O)NC(Cc2ccccc2)C(=O)O)cc1` (stereo not given), the activation (% of partial agonist control) is 69.3% (inactive) and the activation (% of full agonist control) stood at 31.3%.
As for `Cc1ccc(C(=O)NCc2cccc(C(F)(F)F)c2)cc1S(=O)(=O)N1CCCCC1`, the activation (% of partial agonist control) is 56.7% (inactive) and the activation (% of full agonist control) was 25.6%.
